Here are results for 5 molecules from PubChem BioAssay.

Assay [1] is described as follows: optical density shifts of acrAB sulA E. coli – strain DRC41, OD650, 48 h, E. coli filamentation inducer project, primary screen (AID 1152).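 Note: E. coli MC1000 strain DRC41 lacking acrAB efflux pump and sulA.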 The conditions noted are these: higher = more signal, called active from +8 up or from −8 down.
The nature of assay [2]: probe aLefty1 binding on compound microarray – biochemical, small-molecule microarray, 635/667 nm fluorescence, primary screen (AID 1153).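 Note: score merges spot fluorescence with signal-to-noise ratio from the scanned slide images.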 Conditions: higher = more signal.
Assay [3] in a line: plasmodial surface anion channel blockers, osmotic lysis – cell-based, P. falciparum Indochina, OD700, 1 h, primary screen (AID 1154). Conditions: P. falciparum Indochina infected RBC osmotic lysis, higher = more signal, called active from +8 up or from −8 down.
A short description of assay [4]: plasmodial surface anion channel blockers, osmotic lysis – cell-based, P. falciparum Indochina, OD700, 2 h, primary screen (AID 1155).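 Note: lysis reports solute entry through the parasite surface anion channel PSAC.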 Conditions: P. falciparum Indochina infected erythrocytes, higher = more signal, called active from +8 up or from −8 down.
Assay [5] is described as follows: changes in parasitized red cell lysis, either direction – P. falciparum Indochina, OD700, 3 h, PSAC antagonist project, primary screen (AID 1156). Conditions: P. falciparum-infected erythrocytes, osmotic lysis, higher = more signal, called active from +8 up or from −8 down.
The nature of assay [6]: plasmodial surface anion channel blockers, osmotic lysis – cell-based, P. falciparum Indochina, OD700, 18 h, primary screen (AID 1157). The conditions noted are these: P. falciparum Indochina infected erythrocytes, osmotic lysis OD700, 18 h; higher = more signal, called active from +8 up or from −8 down.
Assay [7] can be described thus: S6 kinase pathway phospho-S6 level changes – cell-based, A549, cytoblot, luminescence, serum-stimulated, primary screen (AID 1158).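 Note: serum-stimulated A549 lung adenocarcinoma cells; signal is phosphorylated S6 detected by cytoblot immunostaining with HRP secondary.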 Conditions: 5 h, higher = more signal.
For assay [8], the target named is NADPH oxidase 2 (Homo sapiens) (UniProt P04839). Nature of the assay: compounds shifting NOX2 Amplex Red fluorescence – cell-based, HEK293-NOX2, PMA-stimulated, NOX inhibitor project, primary screen (AID 1159). Note: test concentration not given here. Conditions: 45 min, higher = more signal, called active from +8 up or from −8 down.
For assay [9], the target named is NADPH oxidase 4 (Homo sapiens) (UniProt Q9NPH5). The assay can be described thus: compounds shifting NOX4 Amplex Red fluorescence – cell-based, HEK293-NOX4, tetracycline-induced, NOX inhibitor project, primary screen (AID 1160). The conditions noted are these: HEK293-NOX4, Amplex Red H2O2 fluorescence, 45 min; higher = more signal, called active from +8 up or from −8 down.

In assay [10] the target is NADPH oxidase 5 (Homo sapiens) (UniProt Q96PH1). Nature of the assay: compounds shifting NOX5 Amplex Red fluorescence – cell-based, HEK293-NOX5, NOX inhibitor project, primary screen (AID 1161). Conditions: HEK293-NOX5, ionomycin, 45 min, higher = more signal.
Assay [11] is described as follows: compound effects on lung adenocarcinoma cell viability – A549, calcein-AM fluorescence, 48 h, basal, profiling panel (AID 1162). Note: test concentration not given here. The conditions noted are these: higher = more signal.
Assay [12] in a line: compound effects on differentiated 3T3-L1 adipocyte viability – cell-based, 3T3-L1 adipocytes, calcein-AM fluorescence, 48 h, basal, profiling panel (AID 1163). Note: test concentration not given here. Conditions: 3T3-L1 adipocytes viability, higher = more signal.
Assay [13] can be described thus: compound effects on hepatocellular carcinoma cell viability – HepG2, calcein-AM fluorescence, 48 h, basal, profiling panel (AID 1164). Note: test concentration not given here. Conditions: higher = more signal.
Assay [14] is described as follows: compound effects on multiple myeloma cell viability – MM1S, calcein-AM fluorescence, 48 h, basal, profiling panel (AID 1165). Note: test concentration not given here. The conditions noted are these: higher = more signal.
Assay [15] is described as follows: calcein-AM signal in unstimulated myeloma cells – cell-based, calcein-AM fluorescence, 48 h, PK04 Diversity Set, profiling panel (AID 1166).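 Note: cells grown under basal conditions without added stimulus; test concentration not given here.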 Conditions: RPMI8226 myeloma viability, higher = more signal.
Assay [16] can be described thus: JC-1 mitochondrial signal, unstimulated HepG2 cells – cell-based, JC-1 fluorescence, 24 h, 100 nL compound, profiling panel (AID 1167). Note: test concentration not given here. Conditions: HepG2 mitochondrial potential, higher = more signal.
A short description of assay [17]: JC-1 mitochondrial signal, unstimulated adipocytes – cell-based, JC-1 fluorescence, 3T3-L1 adipocytes, 24 h, 100 nL compound, profiling panel (AID 1168). Note: test concentration not given here. Conditions: JC-1 mitochondrial fluorescence, higher = more signal, called active from +8 up or from −8 down.
Assay [18] in a line: JC-1 mitochondrial signal, unstimulated myeloma cells – cell-based, JC-1 fluorescence, RPMI8226, 24 h, 100 nL compound, profiling panel (AID 1169). Note: test concentration not given here. The conditions noted are these: JC-1 mitochondrial potential fluorescence, higher = more signal.
Assay [19] can be described thus: JC-1 mitochondrial signal, unstimulated MM1S myeloma – cell-based, JC-1 fluorescence, 24 h, 100 nL compound, profiling panel (AID 1170). Note: test concentration not given here. The conditions noted are these: MM1S mitochondrial potential, higher = more signal.
A short description of assay [20]: resazurin metabolic signal in A549 cells – cell-based, resazurin fluorescence, 24 h, PK04 Diversity Set, profiling panel (AID 1171). Note: test concentration not given here. The conditions noted are these: A549 viability, higher = more signal, called active from +8 up or from −8 down. Background: The colour change of resazurin is a common sign of viable cells or microbes.

Calls of active or inactive are those of the source.

Chain of NADPH oxidase 4 (Homo sapiens) (Q9NPH5 whole entry, looked up): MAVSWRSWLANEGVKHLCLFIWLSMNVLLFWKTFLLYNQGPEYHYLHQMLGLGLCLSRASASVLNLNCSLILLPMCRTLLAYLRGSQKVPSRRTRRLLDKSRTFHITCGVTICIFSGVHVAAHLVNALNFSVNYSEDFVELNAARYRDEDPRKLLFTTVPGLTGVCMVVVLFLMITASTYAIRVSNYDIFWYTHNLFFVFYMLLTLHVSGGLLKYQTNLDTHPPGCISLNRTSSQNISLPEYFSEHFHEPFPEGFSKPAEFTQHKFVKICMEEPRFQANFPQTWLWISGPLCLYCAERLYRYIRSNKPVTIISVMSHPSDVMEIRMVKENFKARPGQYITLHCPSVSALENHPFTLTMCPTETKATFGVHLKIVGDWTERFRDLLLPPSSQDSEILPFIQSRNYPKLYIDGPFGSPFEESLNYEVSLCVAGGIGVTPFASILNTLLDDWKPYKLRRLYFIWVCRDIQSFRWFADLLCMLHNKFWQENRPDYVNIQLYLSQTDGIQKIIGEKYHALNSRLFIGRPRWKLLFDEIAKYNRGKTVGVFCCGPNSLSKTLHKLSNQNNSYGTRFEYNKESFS
Chain of NADPH oxidase 5 (Homo sapiens) (Q96PH1 whole entry, looked up): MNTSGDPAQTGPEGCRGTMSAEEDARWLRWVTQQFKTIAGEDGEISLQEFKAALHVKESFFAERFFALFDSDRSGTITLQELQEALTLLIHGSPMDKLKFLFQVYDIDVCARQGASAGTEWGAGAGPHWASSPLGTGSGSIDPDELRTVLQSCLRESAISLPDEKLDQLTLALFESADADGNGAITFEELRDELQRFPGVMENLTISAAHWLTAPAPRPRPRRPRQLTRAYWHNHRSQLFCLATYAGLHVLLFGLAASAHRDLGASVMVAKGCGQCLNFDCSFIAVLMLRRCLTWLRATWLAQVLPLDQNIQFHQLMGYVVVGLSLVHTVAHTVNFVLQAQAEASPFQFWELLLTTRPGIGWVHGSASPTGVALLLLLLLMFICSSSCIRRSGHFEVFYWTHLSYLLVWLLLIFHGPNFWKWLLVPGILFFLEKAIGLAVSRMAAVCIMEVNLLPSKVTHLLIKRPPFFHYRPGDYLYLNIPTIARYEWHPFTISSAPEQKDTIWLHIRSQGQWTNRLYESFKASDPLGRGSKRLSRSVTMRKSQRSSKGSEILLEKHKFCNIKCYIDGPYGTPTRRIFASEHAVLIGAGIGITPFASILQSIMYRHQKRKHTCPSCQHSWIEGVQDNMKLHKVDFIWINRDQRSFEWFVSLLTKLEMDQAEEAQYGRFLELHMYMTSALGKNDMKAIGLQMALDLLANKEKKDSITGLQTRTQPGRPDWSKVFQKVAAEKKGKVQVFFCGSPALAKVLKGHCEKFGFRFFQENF
Chain of NADPH oxidase 2 (Homo sapiens) (P04839 whole entry, looked up): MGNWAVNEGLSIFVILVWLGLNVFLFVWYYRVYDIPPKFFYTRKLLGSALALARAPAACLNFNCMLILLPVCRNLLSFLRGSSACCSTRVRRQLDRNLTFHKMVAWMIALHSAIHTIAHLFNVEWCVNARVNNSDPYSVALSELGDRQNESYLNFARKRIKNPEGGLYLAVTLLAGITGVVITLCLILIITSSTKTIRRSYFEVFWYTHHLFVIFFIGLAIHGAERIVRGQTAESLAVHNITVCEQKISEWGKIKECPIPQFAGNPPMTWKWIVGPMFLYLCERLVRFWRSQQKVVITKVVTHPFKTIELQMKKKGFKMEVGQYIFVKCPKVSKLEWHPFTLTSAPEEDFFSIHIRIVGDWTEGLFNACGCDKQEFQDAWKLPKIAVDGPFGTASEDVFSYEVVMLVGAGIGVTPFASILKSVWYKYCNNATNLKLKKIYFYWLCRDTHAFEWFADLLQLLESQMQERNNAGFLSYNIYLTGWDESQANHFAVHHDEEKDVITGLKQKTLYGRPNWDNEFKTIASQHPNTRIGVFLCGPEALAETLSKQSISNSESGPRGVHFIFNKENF

As for `C=C(CCCC)/C(=C/C[C@@H](OC(=O)c1ccncc1)c1ccc(OCCO)cc1)c1cc(C(=O)OC)ccc1OC`, the z-score in assay [1] was 0.4 (inactive); in [3], 17.3 (active); in assay [4], 3.18 (inactive); in [5], 1.85 (inactive); in [6] it was 0.969 (inactive); in [7], 0.377. In addition, the z-score was -1.61 (inactive) in assay [8]; -0.665 (inactive) in assay [9]; -1.9 in assay [10]; 0.941 in [11]; -0.18 in assay [12]; 1.86 in [13]. Also, the z-score is -0.61 in assay [14]; -0.385 in [15]; 2.46 in [16]; -0.451 (inactive) in assay [17]; -0.728 in [18]; -0.969 in assay [19]. Moreover, the z-score in [20] is 0.998 (inactive). For the same molecule, the composite z-score in assay [2] is -0.0984.
For `CCCc1cc2c(n1Cc1cc(F)cc(F)c1)C(C)C1CN(C(=O)c3ccccc3)C(C)(C(=O)OC)C21` (stereo not given), the z-score in assay [1] is -1.55 (inactive); in assay [3], 3.82 (inactive); in [4], 0.144 (inactive); in assay [5], 1.95 (inactive); in [6] it was 0.251 (inactive); in [7], -0.712. For the same molecule, the z-score in assay [8] was -1.69 (inactive); in [9], -2.91 (inactive); in assay [10], -2.52; in assay [11] it was -0.679; in assay [12], 0.149; in assay [13], -0.237. In addition, the z-score in assay [14] is -1.7; in assay [15], -4.39; in [16], 2.5; in assay [17], -1.98 (inactive); in [18], -0.904; in [19] it was -1.79. In addition, the z-score in assay [20] was -0.675 (inactive). In assay [2], the composite z-score amounted to 0.269.
On to `O=C(OCc1ccccc1)C1=CCC2c3[nH]c4ccccc4c3C(=O)C1N2S(=O)(=O)c1ccccc1[N+](=O)[O-]` (stereo not given), for which the z-score in assay [1] was -1.33 (inactive); in [3], 7.08 (inactive); in assay [4], 2.13 (inactive); in assay [5], 0.105 (inactive); in [6], 1.1 (inactive); in [7] it was -0.605. The z-score in assay [8] was 0.663 (inactive); in [9], -0.294 (inactive); in [10] it was -1.97; in assay [11], -0.725; in assay [12], -0.816; in assay [13], -0.267. Further, the z-score in assay [14] is -0.624; in [15] it was -0.286; in [16], -3.06; in [17], -4.43 (inactive); in [18] it was -1.14; in [19] it was -3.28. For the same molecule, the z-score in [20] was -0.311 (inactive). This molecule also displayed a composite z-score in assay [2] of -0.192.
Take `C=CCC(OC(C)=O)[C@@H]1[C@@H](N(Cc2cc3ccccc3o2)C(=O)c2cccc3ccccc23)c2cc(OCCCO)ccc2N1C(=O)c1ccc(-c2ccccc2)cc1` (stereo not given in full): the z-score is 1.45 (inactive) in assay [1]; 1.01 (inactive) in [3]; 0.0907 (inactive) in assay [4]; 0.358 (inactive) in [5]; 0.554 (inactive) in assay [6]; 0.332 in assay [7]. The z-score in assay [8] was 0.52 (inactive); in assay [9] it was -1.87 (inactive); in [10], -2.43; in assay [11], 0.067; in assay [12], 0.509; in assay [13] it was 0.168. Moreover, the z-score in assay [14] is 0.612; in assay [15] it was -2.25; in assay [16], 3.47; in assay [17] it was 0.0822 (inactive); in assay [18], -0.448; in assay [19], 0.955. Moreover, the z-score in assay [20] was -0.808 (inactive). The same molecule displayed a composite z-score in [2] of 0.0341.
`O=C(NCCN1CCOCC1)C1N=C(c2ccc(OCCCO)cc2)N(c2ccccc2)O1` (stereo not given): the z-score was 0.759 (inactive) in assay [1]; 6.99 (inactive) in [3]; 0.287 (inactive) in assay [4]; -0.625 (inactive) in [5]; 0.399 (inactive) in assay [6]; -0.441 in [7]. In addition, the z-score in assay [8] is 1.45 (inactive); in assay [9] it was -0.0142 (inactive); in assay [10], -0.429; in assay [11], 0.264; in assay [12], -0.126; in assay [13], 0.291. In addition, the z-score was 0.66 in assay [14]; -0.425 in assay [15]; 0.0176 in assay [16]; 0.653 (inactive) in assay [17]; -1.28 in assay [18]; 1.27 in [19]. In assay [20], the z-score was 0.712 (inactive). Moreover, the composite z-score in [2] turned out to be 0.0709.
